Reference: the supplement of paper PMC11001985
A number with no mark means an inactive call.

What follows are targets tested with C#CCNC(=O)CCSSCCC(=O)NCCc1ccc(C=O)c(C=O)c1 (assay: lysine labeling ratio R10:1 (500 µM / 50 µM probe), SILAC-ABPP in living cells; higher = lower intrinsic lysine reactivity toward the probe, active = 2 or less). Conditions: HeLa; probe concentrations 500 vs 50 µM.
Outline: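 With forward and reverse label swaps, light and heavy SILAC HeLa cells, alive and in PBS at room temperature, were exposed to either 500 µM or 50 µM of an alkyne-tagged lysine probe bearing a disulfide link. After mixing, lysates were clicked to biotin-azide, cut with trypsin, pulled down on neutravidin, freed with DTT, alkylated and analysed on a TIMS-TOF Pro by LC-MS/MS. The per-lysine value R is the median over forward and reverse replicates of the filtered median high-probe/low-probe MS1 peptide ratio. It is capped at 20.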

Chain of UniProt Q15149 (Q15149 whole entry): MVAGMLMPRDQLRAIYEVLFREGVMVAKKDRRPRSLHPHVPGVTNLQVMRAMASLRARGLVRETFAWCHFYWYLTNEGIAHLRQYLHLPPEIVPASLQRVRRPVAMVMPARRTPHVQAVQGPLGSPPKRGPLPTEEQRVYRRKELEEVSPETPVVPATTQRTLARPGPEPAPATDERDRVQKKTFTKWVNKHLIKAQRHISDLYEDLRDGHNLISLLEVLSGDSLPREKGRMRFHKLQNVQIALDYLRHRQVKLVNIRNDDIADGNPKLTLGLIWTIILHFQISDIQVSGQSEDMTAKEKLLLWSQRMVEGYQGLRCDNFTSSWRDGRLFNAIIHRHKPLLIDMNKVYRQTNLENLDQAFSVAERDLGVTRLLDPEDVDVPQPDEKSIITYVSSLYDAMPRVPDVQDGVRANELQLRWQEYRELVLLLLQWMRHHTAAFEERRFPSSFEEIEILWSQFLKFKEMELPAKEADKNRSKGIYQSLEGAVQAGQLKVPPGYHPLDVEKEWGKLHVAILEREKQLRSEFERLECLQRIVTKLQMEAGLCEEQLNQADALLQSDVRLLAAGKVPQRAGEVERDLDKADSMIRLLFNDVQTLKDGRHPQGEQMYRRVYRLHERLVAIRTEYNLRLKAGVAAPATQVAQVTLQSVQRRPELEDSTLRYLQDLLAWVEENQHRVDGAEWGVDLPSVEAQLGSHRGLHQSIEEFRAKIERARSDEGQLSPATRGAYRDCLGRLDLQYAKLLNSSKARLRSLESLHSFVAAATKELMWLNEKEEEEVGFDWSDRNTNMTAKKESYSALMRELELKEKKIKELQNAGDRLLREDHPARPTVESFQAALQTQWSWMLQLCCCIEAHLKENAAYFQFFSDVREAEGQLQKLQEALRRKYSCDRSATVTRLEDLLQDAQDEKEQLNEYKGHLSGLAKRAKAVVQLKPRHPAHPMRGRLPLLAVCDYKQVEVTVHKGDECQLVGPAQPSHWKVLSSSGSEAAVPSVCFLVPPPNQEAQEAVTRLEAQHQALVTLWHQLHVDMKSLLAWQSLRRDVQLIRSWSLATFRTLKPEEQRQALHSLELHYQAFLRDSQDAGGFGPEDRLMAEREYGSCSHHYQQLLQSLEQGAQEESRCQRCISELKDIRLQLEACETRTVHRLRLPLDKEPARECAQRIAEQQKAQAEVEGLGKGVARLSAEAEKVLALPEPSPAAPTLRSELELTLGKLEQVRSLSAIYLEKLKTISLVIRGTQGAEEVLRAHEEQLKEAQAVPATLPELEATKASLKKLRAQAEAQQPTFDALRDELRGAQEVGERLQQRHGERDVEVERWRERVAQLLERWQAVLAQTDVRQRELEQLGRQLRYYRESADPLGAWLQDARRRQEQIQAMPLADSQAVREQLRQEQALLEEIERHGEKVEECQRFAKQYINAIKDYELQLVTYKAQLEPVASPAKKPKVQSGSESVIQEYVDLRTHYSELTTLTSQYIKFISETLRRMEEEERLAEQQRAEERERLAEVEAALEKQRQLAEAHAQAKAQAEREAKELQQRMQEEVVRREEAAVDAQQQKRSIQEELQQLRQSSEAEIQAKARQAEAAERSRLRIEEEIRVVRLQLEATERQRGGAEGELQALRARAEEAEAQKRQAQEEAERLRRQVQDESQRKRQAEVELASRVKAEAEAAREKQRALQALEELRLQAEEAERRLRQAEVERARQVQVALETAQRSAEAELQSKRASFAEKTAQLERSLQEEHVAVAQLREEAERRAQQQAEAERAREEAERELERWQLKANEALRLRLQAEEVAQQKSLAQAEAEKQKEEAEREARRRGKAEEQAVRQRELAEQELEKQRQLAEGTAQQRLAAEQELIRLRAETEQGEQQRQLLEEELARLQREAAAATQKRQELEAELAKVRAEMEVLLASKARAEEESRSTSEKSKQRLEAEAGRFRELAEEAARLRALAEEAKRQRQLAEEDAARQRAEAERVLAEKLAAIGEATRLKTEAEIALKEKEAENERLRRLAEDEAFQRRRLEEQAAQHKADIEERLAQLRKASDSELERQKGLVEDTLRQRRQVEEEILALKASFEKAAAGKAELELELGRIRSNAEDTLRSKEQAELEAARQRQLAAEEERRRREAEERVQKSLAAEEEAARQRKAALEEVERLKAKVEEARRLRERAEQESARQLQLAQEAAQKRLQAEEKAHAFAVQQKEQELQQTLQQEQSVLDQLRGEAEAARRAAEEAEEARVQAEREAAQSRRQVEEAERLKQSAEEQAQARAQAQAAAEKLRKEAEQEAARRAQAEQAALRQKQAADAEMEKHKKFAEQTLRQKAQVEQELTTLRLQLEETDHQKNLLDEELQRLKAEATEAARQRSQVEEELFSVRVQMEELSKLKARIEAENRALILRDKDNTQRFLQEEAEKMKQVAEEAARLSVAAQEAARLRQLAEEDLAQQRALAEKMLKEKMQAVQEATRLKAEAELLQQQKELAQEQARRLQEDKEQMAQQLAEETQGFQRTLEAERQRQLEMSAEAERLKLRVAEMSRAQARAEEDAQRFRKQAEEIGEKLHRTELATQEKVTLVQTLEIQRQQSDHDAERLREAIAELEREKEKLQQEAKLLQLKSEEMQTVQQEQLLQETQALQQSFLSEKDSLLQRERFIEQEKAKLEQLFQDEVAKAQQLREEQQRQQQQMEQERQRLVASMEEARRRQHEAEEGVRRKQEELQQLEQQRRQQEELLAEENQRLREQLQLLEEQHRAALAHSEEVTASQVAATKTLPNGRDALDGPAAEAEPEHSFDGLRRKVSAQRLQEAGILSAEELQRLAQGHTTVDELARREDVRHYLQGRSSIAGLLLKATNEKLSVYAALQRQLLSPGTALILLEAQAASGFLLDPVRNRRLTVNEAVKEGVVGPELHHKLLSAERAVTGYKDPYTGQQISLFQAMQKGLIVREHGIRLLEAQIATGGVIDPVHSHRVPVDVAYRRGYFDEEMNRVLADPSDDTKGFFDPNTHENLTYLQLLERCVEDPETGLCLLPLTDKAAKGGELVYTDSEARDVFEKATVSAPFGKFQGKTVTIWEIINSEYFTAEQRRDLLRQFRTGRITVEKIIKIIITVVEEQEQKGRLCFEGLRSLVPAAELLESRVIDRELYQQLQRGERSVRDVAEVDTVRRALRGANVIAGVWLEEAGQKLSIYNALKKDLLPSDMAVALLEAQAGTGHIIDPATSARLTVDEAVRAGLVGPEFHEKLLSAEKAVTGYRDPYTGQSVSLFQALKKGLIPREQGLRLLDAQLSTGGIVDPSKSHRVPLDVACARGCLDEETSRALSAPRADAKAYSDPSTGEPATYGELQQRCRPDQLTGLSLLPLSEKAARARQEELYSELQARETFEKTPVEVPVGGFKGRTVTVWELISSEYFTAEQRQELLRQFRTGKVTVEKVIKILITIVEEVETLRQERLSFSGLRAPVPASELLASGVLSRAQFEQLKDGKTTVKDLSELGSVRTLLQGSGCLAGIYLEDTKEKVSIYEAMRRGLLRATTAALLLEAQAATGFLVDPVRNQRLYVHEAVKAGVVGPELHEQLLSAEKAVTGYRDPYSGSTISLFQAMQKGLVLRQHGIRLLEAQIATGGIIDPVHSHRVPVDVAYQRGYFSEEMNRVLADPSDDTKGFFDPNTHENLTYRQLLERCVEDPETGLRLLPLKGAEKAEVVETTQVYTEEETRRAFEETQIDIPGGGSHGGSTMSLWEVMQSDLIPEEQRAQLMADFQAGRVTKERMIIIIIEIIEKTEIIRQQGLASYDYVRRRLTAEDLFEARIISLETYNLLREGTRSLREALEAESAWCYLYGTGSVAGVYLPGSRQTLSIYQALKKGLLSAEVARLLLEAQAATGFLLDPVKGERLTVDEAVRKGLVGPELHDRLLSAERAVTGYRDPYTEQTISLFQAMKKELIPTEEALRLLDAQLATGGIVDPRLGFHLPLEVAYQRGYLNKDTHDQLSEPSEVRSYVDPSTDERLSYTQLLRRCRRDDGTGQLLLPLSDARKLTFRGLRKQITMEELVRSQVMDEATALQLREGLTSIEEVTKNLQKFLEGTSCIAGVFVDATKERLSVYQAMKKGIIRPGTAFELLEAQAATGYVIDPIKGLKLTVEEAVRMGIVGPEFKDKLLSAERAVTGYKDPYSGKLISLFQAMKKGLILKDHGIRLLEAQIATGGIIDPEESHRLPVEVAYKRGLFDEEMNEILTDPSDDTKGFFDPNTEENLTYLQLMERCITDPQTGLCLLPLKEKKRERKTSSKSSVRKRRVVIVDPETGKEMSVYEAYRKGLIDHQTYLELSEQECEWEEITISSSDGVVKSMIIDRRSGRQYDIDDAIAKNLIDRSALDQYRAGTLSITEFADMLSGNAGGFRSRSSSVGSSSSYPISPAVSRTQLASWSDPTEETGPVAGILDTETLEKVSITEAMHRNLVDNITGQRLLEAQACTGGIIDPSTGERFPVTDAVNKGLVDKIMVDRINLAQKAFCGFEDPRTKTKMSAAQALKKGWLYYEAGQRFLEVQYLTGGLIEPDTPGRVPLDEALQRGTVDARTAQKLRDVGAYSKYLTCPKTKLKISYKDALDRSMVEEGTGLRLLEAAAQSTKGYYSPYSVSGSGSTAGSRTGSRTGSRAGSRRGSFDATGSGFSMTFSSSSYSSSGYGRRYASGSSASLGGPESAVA
Chain of UniProt P15151 (P15151 whole entry): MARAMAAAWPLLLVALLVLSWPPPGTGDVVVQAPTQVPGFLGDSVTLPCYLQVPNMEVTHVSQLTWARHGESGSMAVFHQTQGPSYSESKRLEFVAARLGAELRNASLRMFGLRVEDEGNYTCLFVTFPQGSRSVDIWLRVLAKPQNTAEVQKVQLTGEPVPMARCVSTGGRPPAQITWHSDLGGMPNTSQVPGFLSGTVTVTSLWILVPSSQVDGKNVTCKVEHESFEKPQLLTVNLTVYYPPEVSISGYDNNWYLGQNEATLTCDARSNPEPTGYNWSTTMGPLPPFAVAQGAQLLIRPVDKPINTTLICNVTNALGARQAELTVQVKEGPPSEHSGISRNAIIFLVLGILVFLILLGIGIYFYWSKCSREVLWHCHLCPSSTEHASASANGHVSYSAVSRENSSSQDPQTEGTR

Row | Target | lysine labeling ratio R10:1
1 | UniProt Q8N441 (lysine site: K34) | 3.03
2 | FSCN1 (lysine site: K220) (UniProt Q16658) | 4.2
3 | EGFR (lysine site: K327) (UniProt P00533) | 5.84
4 | UniProt Q15149 (lysine site: K1774) | 8.57
5 | ITGAV (lysine site: K718) (UniProt P06756) | 2.95
6 | BASP1 (lysine site: K143) (UniProt P80723) | 3.54
7 | SEMA3C (lysine site: K40) (UniProt Q99985) | 3.38
8 | RPL4 (lysine site: K120) (UniProt P36578) | 3.18
9 | MYO1C (lysine site: K667) (UniProt O00159) | 2.86
10 | PSMD1 (lysine site: K890) (UniProt Q99460) | 1.11 (active)
11 | UniProt Q9H336 (lysine site: K304) | 2.33
12 | ICAM1 (lysine site: K359) (UniProt P05362) | 3.71
13 | CACNA2D1 (lysine site: K232) (UniProt P54289) | 3.57
14 | PPL (lysine site: K492) (UniProt O60437) | 1.71 (active)
15 | ITGA6 (lysine site: K586) (UniProt P23229) | 12.8
16 | ARHGDIA (lysine site: K178) (UniProt P52565) | 3.53
17 | EPHA2 (lysine site: K468) (UniProt P29317) | 3.11
18 | VIM (lysine site: K188) (UniProt P08670) | 11.1
19 | UniProt Q15149 (lysine site: K932) | 6.51
20 | RALA (lysine site: K143) (UniProt P11233) | 2.44

Row | Target | lysine labeling ratio R10:1
21 | CD55 (lysine site: K110) (UniProt P08174) | 2.89
22 | NECTIN3 (lysine site: K249) (UniProt Q9NQS3) | 5.88
23 | SERPINC1 (lysine site: K260) (UniProt P01008) | 5.6
24 | HINT1 (lysine site: K30) (UniProt P49773) | 1.48 (active)
25 | TSPAN3 (lysine site: K110) (UniProt O60637) | 4.07
26 | CD58 (lysine site: K167) (UniProt P19256) | 2.06
27 | UniProt P62249 (lysine site: K60) | 4.81
28 | MET (lysine site: K599) (UniProt P08581) | 1.67 (active)
29 | UniProt Q9NYU2 (lysine site: K356) | 1.45 (active)
30 | UniProt Q86V81 (lysine site: K235) | 2.42
31 | TFRC (lysine site: K693) (UniProt P02786) | 5.63
32 | MCAM (lysine site: K119) (UniProt P43121) | 11.1
33 | LGALS1 (lysine site: K108) (UniProt P09382) | 1.62 (active)
34 | AHNAK (lysine site: K563) (UniProt Q09666) | 2.5
35 | HNRNPM (lysine site: K381) (UniProt P52272) | 5.22
36 | PVR (lysine site: K153) (UniProt P15151) | 4.25
37 | HSPA8 (lysine site: K71) (UniProt P11142) | 2.62
38 | UniProt Q8WXD0 (lysine site: K130) | 1.74 (active)
39 | NPTN (lysine site: K244) (UniProt Q9Y639) | 8.84
40 | ALCAM (lysine site: K76) (UniProt Q13740) | 6.62
